From PubChem BioAssay (EPA / NIEHS)
Activity calls are given as the source filed them. Rule for the calls: active = hit-call score of the fitted dose curve at least 0.9, where 1 is the maximum; inactive = score below 0.9.

Assay: CCTE_Shafer_MEA_acute_cross_correlation_HWHM: CCTE's Neural Acute Assay for Cross Correlation at Half Width at Half Maximum, Shafer Lab (AID 2284026)
Description: CCTE_Shafer_MEA_acute assay is conducted using Axion Biosystems 48 well microelectrode array (MEA) plates and Maestro recording system. Each well of the MEA plate contains a grid of 16 microelectrodes embedded in the culture surface. Electrically active cells, such as neurons, can be cultured over the electrodes, and electrical activity in these cells can be recorded extracellularly. The spontaneous firing of neurons is captured from each electrode on a microsecond timescale providing both temporally and spatially precise data. […] The CCTE_Shafer_MEA_acute assay uses primary cultures of rat cortical neurons. As these cultures mature over time, neural networks develop functional activity and form cohesive networks in which electrical activity can be highly coordinated. Baseline 40-minute recordings are made on days post-plating 13 or 15, followed by a secondary 40-minute recording after chemical exposure.CCTE_Shafer_MEA_acute_cross_correlation_HWHM is a component of the CCTE_Shafer_MEA_acute assay. It measures the distance along the x-axis (phase lag) from the left half maximum height to the center of the cross-correlogram of action potential firing during a recording in a microelectrode array (MEA) using Axion Biosystems Maestro 768 channel amplifier with the AxIS adaptive spike detector. Smaller values indicate a narrower correlogram (greater synchrony). The recordings before and after chemical treatment are used to calculate a percent change in the half width at half maximum of the cross-correlogram in each well.Data from the assay component CCTE_Shafer_MEA_acute_cross_correlation_HWHM was analyzed into 1 assay endpoint. This assay endpoint, CCTE_Shafer_MEA_acute_cross_correlation_HWHM, was analyzed in the negative analysis fitting direction relative to DMSO as the negative control and baseline of activity. Using a type of functional reporter, gain or loss-of-signal activity can be used to understand electrical activity.
Spontaneous activity in the cortical cultures was recorded using an Axion Biosystems Maestro 768 channel amplifier and Axion Integrated Studios (AxIS) v1.8 (or later) software. The amplifier recorded from all channels simultaneously (gain = 1200 x; sampling rate = 12.5 kHz/channel): raw signals were filtered with a Butterworth band-pass filter (300-5000 Hz), which filters out slower local field potentials leaving only fast potentials, i.e., "spikes", arising from extracellular currents associated with action potentials (Pine 2006; Wheeler and Nam 2011). On-line spike detection of filtered signals was conducted with the AxIS adaptive spike detector, using a threshold of 8x the root mean squared (rms) noise on each channel. Any electrodes with rms noise levels greater than 5 uV were grounded (e.g., no data were recorded). Once grounded, an electrode was grounded for the duration of the experiment. All recordings were conducted at 37 C. Wells were deemed usable if on the day of the exposure >/= 10 electrodes were active (defined as >/= 5 spikes/min). On DIV 13 or 15, a minimum of three wells from one cortical culture preparation were treated with each compound (0.03-40 uM). Prior to recording baseline activity, each mwMEA plate was placed in the Maestro at 37 C and allowed to sit for 20 min while firing rates stabilized. Baseline activity (40 min) was recorded before the addition of each compound. An additional 40 min of spontaneous activity was recorded in the presence of each compound. Changes in network parameters relative to baseline were assessed following compound treatment.

AC50, active:
CNCCC(Oc1ccc(C(F)(F)F)cc1)c1ccccc1 (stereo not given) 7.68 µM
CC[N+](CC)(CC(=O)Nc1c(C)cccc1C)Cc1ccccc1 (tested in a mixture with another compound) 1.05 µM
CN(C)Cc1cc(C(C)(C)C)c(O)c(C(C)(C)C)c1 15 µM
CN(C)C(=O)C(CCN1CCC(O)(c2ccc(Cl)cc2)CC1)(c1ccccc1)c1ccccc1 2.31 µM
O=[N+]([O-])c1cc(S(=O)(=O)Nc2ccccc2)ccc1Nc1ccccc1 20.9 µM
COc1cc(CNC(=O)CCCC/C=C/C(C)C)ccc1O 5.46 µM
C1CN(CCOCCN2CCOCC2)CCO1 0.003 µM

outcome, inactive:
NC(N)=Nc1nc(CSCCC(N)=NS(N)(=O)=O)cs1
CCC[Si](OC(C)=O)(OC(C)=O)OC(C)=O
CC1(C)S[C@@H]2[C@H](NC(=O)[C@H](N)c3ccc(O)cc3)C(=O)N2[C@H]1C(=O)O
COc1ccc(C(=O)c2ccccc2O)c(O)c1
Cc1c(C(N)=O)cc([N+](=O)[O-])cc1[N+](=O)[O-]
CC1(C)S[C@@H]2[C@H](NC(=O)[C@H](N)c3ccccc3)C(=O)N2[C@H]1C(=O)O
COc1ccccc1Oc1c(NS(=O)(=O)c2ccc(C(C)(C)C)cc2)nc(-c2ncccn2)nc1OCCO
CC(C)C1OCCN1CCOC(=O)NCCCCCCNC(=O)OCCN1CCOC1C(C)C (stereo not given)
